The source of these data is ChEMBL document CHEMBL3988442, “University of Dundee, Small-Polar-MMV Screening Library” (2021).

The experiment concerns the target AMP-activated protein kinase, AMPK (Homo sapiens) (UniProt P54646+O43741+P54619+Q9UGJ0+Q9Y478+Q13131+Q9UGI9). Briefly: AMP-dependent Kinase enzyme assay. An in vitro enzyme assay that detects ADP turnover that is directly proportional to AMPK activity. This uses naive AMPK that is activated during the assay with MK-8722. Type of experiment: functional. Particulars: 30 µM. Also noted: scale not given: direction of the effect not stated beside the values.
For the compound `O=S(=O)(c1ccccc1N1CC(n2cccn2)C1)C(F)(F)F`, the Percent Effect came out at 16%. As to `CC(C)OCCS(=O)(=O)N1CCN(Cc2cccn2C)CC1`, the Percent Effect was -4.58%. For `O=C(CCn1cccn1)NCCOc1cccc(Cl)c1` the value was -3.1%; for `CN(C)C(=O)c1ccc2c(c1)nc(N1CC[C@H](O)C1)n2C`, 1.76%. Under `Cc1nc(C)c(C(=O)N2CCc3c(C)cccc32)o1` stands 4.71%; under `CCCn1cc(NC(=O)c2cccc(CN3CC=CC3)c2)nn1`, 3.97%. Under `OC1CCN(C2CCN(c3ccc(Cn4ccnc4)cn3)CC2)CC1` stands -3.24%. As to `CCOc1ccc(Br)cc1S(=O)(=O)N(CC)Cc1ccc(N(C)C)cc1`, the Percent Effect is -7.47%. On to `CC(C)N(C(=O)Cn1cc(Cl)cn1)c1ccccc1`, for which the Percent Effect is -3.03%. Turning to `CCOCCCNCc1cc(O)c2cc(C)ccc2n1`, the Percent Effect was -9.04%.

Take `Oc1cc(C2CCCCN2Cc2cccs2)nc(-c2ccccn2)n1` (stereo not given): the Percent Effect stood at 23.4%. Take `O=C(NCCNCc1cccc2c1OCCCO2)C1CCCC1`: the Percent Effect was -0.551%. Under `COCCN1C(=O)[C@H]2CC[C@@H]1CN(S(=O)(=O)c1ccc(C#N)cc1)C2` stands 10.8%. Under `Oc1cccc(CNCc2ccc(-n3cncn3)nc2)c1` stands 2.63%; under `COc1ccccc1-c1cccc(C2CCCN(C3CCOCC3)C2)n1` (stereo not given), -7.08%. For `CN(Cc1ccccc1)c1cnn(CC2COCCO2)c(=O)c1` (stereo not given) the value was 10.8%; for `OC(CNCc1nnc2ccccn12)c1ccc2c(c1)OCO2` (stereo not given), 9.33%; for `Cc1ncccc1CNC(CCO)C1CCCCC1` (stereo not given), -0.143%. As to `CCCC1c2ccccc2CCN1CCS(C)(=O)=O` (stereo not given), the Percent Effect was -0.239%.

For the compound `COc1cccc(O[C@H]2CCN(c3nc(C)cc(C)n3)CC[C@@H]2O)c1`, the Percent Effect came to 1.31%.
